{"source": "PubChem BioAssay (NCI)", "note": "Where “and” joins values, the source holds several entries; their conditions need not be identical. Equal entries are not always repeated. Compounds without any hit were thinned out: in the full panel of roughly 83,000, 20% have a hit.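 Method: cells in 96-well plates; compound added at one concentration; 48 h incubation; percent growth measured; values under 10 scored active.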 Calls of active or inactive are those of the source.", "data": [{"tested_on": "HL-60(TB) leukemia", "assay": "NCI-60 one-dose screen, 48 h (100 = growth as untreated, 0 = no growth, -100 = all killed)", "conditions": "10 µM unless noted", "values": [{"compound": "COc1ccccc1Nc1nnc(-c2ccc(Cl)cc2)o1", "growth": "-9.62% (active)"}, {"compound": "O=C(/C(=C/c1ccc([N+](=O)[O-])cc1)SCc1ccc(Cl)cc1)c1ccc(F)cc1", "growth": "59.5% (inactive)"}, {"compound": "COc1ccc2c(Nc3ccc(NS(C)(=O)=O)cc3)c3ccccc3nc2c1", "growth": "-8.29% (active)"}, {"compound": "CC1=CC(C)(C)NC(=S)N1c1ccc(Cl)cc1", "growth": "94.7% (inactive) and 97.6% (inactive)"}, {"compound": "NC(N)=NCCCCCNc1noc(Cc2c[nH]c3cc(Br)ccc23)n1", "growth": "44.9% (inactive)"}, {"compound": "C(=C\\c1nc2ccccc2[nH]1)/c1nc2ccccc2[nH]1", "growth": "93.4% (inactive)"}, {"compound": "NC1=NC(SCc2ccccc2CCl)c2ncn(Cc3ccccc3CCl)c2N1", "note": "(centres undefined)", "growth": "-25.5% (active)"}, {"compound": "CC(=O)N1N=C(c2ccc(Nc3nc(Nc4ccccc4)nc(Nc4ccccc4)n3)cc2)CC1c1cccc([N+](=O)[O-])c1", "note": "(centres undefined)", "growth": "94.8% (inactive)"}, {"compound": "CCOC(=O)C1C(=O)C=C(c2ccc(OC)cc2)CC1c1sc(N(C)Cc2ccccc2)nc1Cl", "note": "(centres undefined)", "growth": "83% (inactive)"}, {"compound": "CC(C)c1cc(CNc2nc(Nc3cc(C4CC4)[nH]n3)cc(N3CCN(C)CC3)n2)on1", "growth": "-32.9% (active)"}, {"compound": "Cc1cc2c(C(C)C)c(O)c(O)c(C=NCCCCCCC(=O)O)c2c(O)c1-c1c(C)cc2c(C(C)C)c(O)c(O)c(C=NCCCCCCC(=O)O)c2c1O", "growth": "28.9% (inactive)"}, {"compound": "COc1ccc2c(c1)C(C)Cc1c(ncnc1-n1c(C)nc3ccccc31)N2C", "note": "(centres undefined)", "growth": "1.95% (active)"}, {"compound": "COc1ccc(-c2nc(NN)c3c(C)nn(-c4ccc(F)cc4)c3n2)cc1", "growth": "0.613% (active)"}, {"compound": "CC(C)CCC[C@@H](C)[C@H]1CC[C@H]2[C@@H]3CC=C4C[C@@H](C(C(=O)O)C(=O)O)CC[C@]4(C)[C@H]3CC[C@]12C", "growth": "-44.4% (active)"}, {"compound": "CCCCCCNC(=O)Oc1ccc(/C(=C(/CC)Cc2ccccc2)c2ccc(OCCN(CC)CC)cc2)cc1", "growth": "55.2% (inactive)"}, {"compound": "COc1ccccc1/C=C/C(=O)/C=C/c1ccccc1OC", "growth": "15.1% (inactive) and 18.7% (inactive)"}, {"compound": "COc1ccc(C2C3=C(COC3=O)N(CCO)c3cc(OC)c(OC)cc32)cc1", "note": "(centres undefined)", "growth": "89% (inactive)"}, {"compound": "O=C(O)c1ccc[n+](CC(=O)N2CCN(c3cc4c(cc3F)c(=O)c(C(=O)O)cn4C3CC3)CC2)c1", "growth": "97.6% (inactive)"}, {"compound": "CC(=O)N1N=C(c2ccc(Cl)cc2)CC1c1cn(-c2ccccc2)nc1-c1ccc([N+](=O)[O-])cc1", "note": "(centres undefined)", "growth": "121% (inactive)"}, {"compound": "Cc1cc(N(CCCNc2ccnc3cc(Cl)ccc23)Cc2ccco2)nc(N2CCOCC2)n1", "growth": "45.5% (inactive)"}, {"compound": "Fc1ccc(-c2nn(-c3ccccc3)cc2-c2nc3ccccc3o2)cc1", "growth": "77.3% (inactive)"}, {"compound": "COc1ccc(Oc2ccccc2NC(=O)CNC(=O)c2cccc3ccccc23)cc1", "growth": "-22.8% [5 µM] (active)"}, {"compound": "COCCc1ccc(OCC(O)CNC(C)C)cc1", "note": "(centres undefined)", "growth": "94.2% (inactive)"}, {"compound": "COc1ccc(-c2nnc(-c3ccc4c(c3)nc(-c3ccncc3)n4C3CCCCC3)o2)cc1", "growth": "46.1% (inactive)"}, {"compound": "O=C(Nc1cccc([N+](=O)[O-])c1)Nc1cccc([N+](=O)[O-])c1", "growth": "13% (inactive)"}, {"compound": "O=CN1CCCCC1", "growth": "97% (inactive)"}, {"compound": "CCN(CC)CCCC(C)Nc1cnc(C(=O)Nc2cc(F)cc3cccnc23)cn1", "note": "(centres undefined)", "growth": "85.5% (inactive) and 5.69% (active)"}, {"compound": "CN(C)c1ccc(C(=N)c2ccc(N(C)C)cc2)cc1", "growth": "12.3% (inactive) and 6.84% (active)"}, {"compound": "COc1ccc(-c2nc3ncccn3c2-c2nnc(-c3ccc(F)cc3)o2)cc1", "growth": "91.1% (inactive)"}, {"compound": "O=c1oc2ccc(Cl)cc2c(=O)n1-c1cc(C(F)(F)F)cc(C(F)(F)F)c1", "growth": "-20.6% (active)"}, {"compound": "NCCOc1ncccc1/C=C1\\c2ccccc2-c2ccc([N+](=O)[O-])cc21", "growth": "-41.7% (active)"}, {"compound": "CCCCC(N)(C(=O)O)C1CCCC1", "note": "(centres undefined)", "growth": "132% (inactive)"}, {"compound": "Cc1nc2ncccc2nc1Nc1ccc(S(=O)(=O)Nc2ccccn2)cc1", "growth": "100% (inactive)"}, {"compound": "O=Cc1ccccc1C(=O)O", "growth": "111% (inactive)"}, {"compound": "COc1cc2ncnc(-n3ncc4cc(NC(=O)Nc5ccc(Cl)c(Cl)c5)ccc43)c2cc1OC", "growth": "15.3% (inactive)"}, {"compound": "CCCCN(CCCC)CCCOC(=O)c1ccc(N)cc1", "growth": "76.4% (inactive)"}, {"compound": "CN1C(=O)N(C)C2Nn3c(s/c(=C\\c4ccc(C(F)(F)F)cc4)c3=O)=NC21", "note": "(centres undefined)", "growth": "98.9% (inactive)"}, {"compound": "CCCCn1c(-c2ccc(F)cc2)nc2cc(OC)c(OC)cc2c1=O", "growth": "67.1% (inactive)"}, {"compound": "CN(C)c1ccc(/C=N/NC(=O)COc2cc(=O)n(C)c3ccccc23)cc1", "growth": "98.5% (inactive)"}]}]}
